Out of some 190,000 compounds screened, about 810 (0.43%) were called active. No stated cut-off is given here; in the data, active means inhibition above about 50%; inactive means the rest. Only a selection was taken, and actives are over-represented in it overall.
Each compound was assayed against Mannose-6-phosphate isomerase (Homo sapiens) (UniProt P34949) (assay: MPI enzyme activity inhibition – biochemical, fluorescence intensity, coupled assay, primary screen (AID 1209;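 further: plate controls were DMSO vehicle for no effect and wells lacking substrate for full effect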)). Conditions: purified PMI enzyme, at 20 µM, stronger effect = higher value.
Mannose-6-phosphate isomerase (Homo sapiens), sequence (P34949 whole entry, looked up): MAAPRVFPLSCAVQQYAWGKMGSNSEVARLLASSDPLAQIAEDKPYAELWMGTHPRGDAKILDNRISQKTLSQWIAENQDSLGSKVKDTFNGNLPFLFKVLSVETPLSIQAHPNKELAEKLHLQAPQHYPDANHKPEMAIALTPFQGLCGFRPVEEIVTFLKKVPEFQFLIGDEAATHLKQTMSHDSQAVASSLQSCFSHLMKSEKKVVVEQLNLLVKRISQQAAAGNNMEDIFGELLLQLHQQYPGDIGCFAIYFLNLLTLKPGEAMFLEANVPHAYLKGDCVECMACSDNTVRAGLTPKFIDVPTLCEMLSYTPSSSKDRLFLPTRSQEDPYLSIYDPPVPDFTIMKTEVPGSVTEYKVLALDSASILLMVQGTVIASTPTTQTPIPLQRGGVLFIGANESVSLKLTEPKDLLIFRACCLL
For `CC(C)(C(=O)O)n1cncn1`, the inhibition was -17.9% (inactive). For `CCOC(=O)c1c(-c2ccc(F)cc2)cn2ccccc12`, the inhibition was 4.3% (inactive). In the case of `O=C1NC2=C(CCc3ccccc32)C(c2ccccc2)N1` (stereo not given), the inhibition was -24.4% (inactive). `O=C(Nc1cc2c(oc1=O)CCCC2=O)c1cccc(Cl)c1` was tested, and the inhibition was -17.4% (inactive). For `CCCn1nnnc1NC(=O)c1cc(Cl)ccc1Cl`, the inhibition was 13.1% (inactive). In the case of `c1cc(Nc2cccc3nccnc23)c2nccnc2c1`, the inhibition was 28.5% (inactive). In the case of `CSc1cccc(NC(=O)/C=C/c2ccccc2)c1`, the inhibition was 10.8% (inactive). With `COc1ccc(Nc2nc3[nH]c(=O)cc(O)c3s2)cc1` the inhibition was 50.2% (active). With `CC(NS(=O)(=O)c1ccccc1)C(c1cccs1)N1CCN(C)CC1` (stereo not given) the inhibition was 1.7% (inactive). For `Cc1sc(NC(=O)Nc2ccccc2)c(C(N)=O)c1C`, the inhibition was 53.1% (active). `O=S(=O)(Nc1ccc(Cl)cc1)c1ccc(N2CCOCC2)c(NC(=S)NC2CC2)c1` was tested, and the inhibition was 61.3% (active). With `CCC(CC(C)(C)O)C(=O)NNC(=S)Nc1ccccc1` (stereo not given) the inhibition was 3.1% (inactive). With `COc1ccc2ccccc2c1/C=N/NC(=O)c1sc(N)c(C#N)c1C` the inhibition was 12.9% (inactive). `CCNC(=O)NC(=O)C(C)SCc1ccccc1C` (stereo not given) was tested, and the inhibition was -8.4% (inactive). For `Cc1ncc(CO)c(/C=N/NC(=O)c2ccc(O)cc2)c1O`, the inhibition was 3.5% (inactive). In the case of `O=C(Cc1csc(NC(=O)c2ccccc2)n1)NO`, the inhibition was 67.6% (active). For `N#Cc1c(NC(=O)CSc2n[nH]c(Cc3ccccc3)n2)oc(-c2ccccc2)c1-c1ccccc1`, the inhibition was -1.5% (inactive). For `Cc1n[nH]c(=S)n1/N=C/c1ccc(OCc2ccc(Cl)cc2)cc1`, the inhibition was -6.8% (inactive). In the case of `O=C(CSc1nc2ccccc2s1)CSc1nc2ccccc2s1`, the inhibition was 7.7% (inactive). With `CC(C)N1CCC2(CC1)N=C(c1ccc3c(c1)OCO3)CC(c1cc(Cl)ccc1O)N2` (stereo not given) the inhibition was 23.4% (inactive). With `N#CCCn1cc(C(=O)O)c(-c2cc3ccccc3o2)n1` the inhibition was -2.3% (inactive). With `Cn1ccnc1Sc1cc(NCCCO)c([N+](=O)[O-])c2nonc12` the inhibition was -0.6% (inactive). `O=C(NCC1CCCO1)C1CC1(c1ccccc1)c1ccccc1` (stereo not given) was tested, and the inhibition was 108% (active). For `CCOC(=O)Cc1csc(NC(=O)NC2(C(F)(F)F)Oc3ccc(Cl)cc3O2)n1` (stereo not given), the inhibition was 51.8% (active). With `COc1cc(/C=C2\SC(=Nc3ccccc3)N(CCc3c[nH]c4ccccc34)C2=O)ccc1OC(C)C(=O)O` (stereo not given) the inhibition was 8% (inactive). `CCN(CC)CCCn1c(C)cc2c(c1=O)C(c1cc(OC)c(OC)cc1OC)C(C#N)=C(N)O2` (stereo not given) was tested, and the inhibition was -0.8% (inactive). In the case of `Oc1ccc2ccccc2c1C=Nc1ccc(Cl)cn1`, the inhibition was 56.1% (active). For `O=C1Nc2ccccc2C12Nc1ccccc1S2` (stereo not given), the inhibition was 58.7% (active). For `CCOC(=O)COc1ccc(S(=O)(=O)NCC2CCCO2)cc1` (stereo not given), the inhibition was -1.8% (inactive). With `COCc1cc(CN2CCN(C)CC2)c(O)c2ncccc12` the inhibition was 36.7% (inactive). In the case of `CCN(CC)c1ccc(NC(=O)COc2ccccc2C#N)cc1S(=O)(=O)Nc1ccccc1OC`, the inhibition was -5.1% (inactive). With `S=C(Nc1ccc2cn[nH]c2c1)Nc1ccccc1Cl` the inhibition was 14.1% (inactive). For `COc1ccccc1NC(=O)c1ccc(NS(=O)(=O)c2ccc(F)c(F)c2F)cc1`, the inhibition was -19.3% (inactive). For `Nc1ccn(Cc2ccc(F)cc2)n1`, the inhibition was -1.5% (inactive). `Nc1nonc1-c1noc(N2CCCCC2)n1` was tested, and the inhibition was 6% (inactive). With `CCOc1ccc(CNC(=O)CCCOc2cc(=O)n(C)c3ccccc23)cc1` the inhibition was -6.3% (inactive). For `Cc1ccc(NC(=O)/C(=C/c2cccc([N+](=O)[O-])c2)NC(=O)C2CCCCC2)cc1`, the inhibition was 14% (inactive). With `COc1ccc2c(c1)CCc1sc(NC(=O)c3ccco3)nc1-2` the inhibition was 31.4% (inactive). For `CCOC(=O)c1c(Cc2ccccc2)c[nH]c1C`, the inhibition was -17.6% (inactive). In the case of `COC(=O)c1sc(NC(=O)c2cc(-c3ccccc3)nc3ccccc23)c(C#N)c1C`, the inhibition was 5.2% (inactive). For `COCCN=C1Sc2nc3ccc(C)cc3cc2CN1Cc1ccco1`, the inhibition was -63.1% (inactive). For `O=C(O)CC1S/C(=N/N=C/c2ccc(-c3ccc(Cl)c([N+](=O)[O-])c3)o2)NC1=O` (stereo not given), the inhibition was -9% (inactive). For `C=CCN=c1scc(C)n1/N=C/c1ccc(O)c(O)c1`, the inhibition was 49.2% (inactive). `COc1cc(C2CC(=O)N3CN(Cc4ccco4)CSC3=C2C#N)ccc1OCc1ccccc1` (stereo not given) was tested, and the inhibition was 50% (active). With `COc1ccc(NS(=O)(=O)c2ccc(N3CCOCC3)c(NC(=O)c3ccc(OC)cc3)c2)cc1` the inhibition was 9.7% (inactive). With `C[C@H]1CC[C@H]2C(=O)N3[C@H](c4cccc(N5CCCC5=O)c4)[C@@H](C)CC[C@H]3C(=O)N2[C@@H]1c1cccc(N2CCCC2=O)c1` the inhibition was -17.4% (inactive). In the case of `CCOC(=O)C(NC(=O)CC)(Nc1ccc(S(=O)(=O)Nc2ncccn2)cc1)C(F)(F)F` (stereo not given), the inhibition was 0.5% (inactive). `NS(=O)(=O)c1ccc(N/N=C/c2ccccc2Br)cc1` was tested, and the inhibition was 2% (inactive). `Oc1ccc(-c2csc(Nc3ncccn3)n2)cc1O` was tested, and the inhibition was 58% (active). In the case of `COc1ccc(N2CSC3=C(C#N)C(c4cc(OC)ccc4OC)CC(=O)N3C2)c(OC)c1` (stereo not given), the inhibition was 53.4% (active). With `COc1ccc(NS(=O)(=O)c2ccc(N3CCCC3)c(NC(=S)Nc3cccc(C)c3C)c2)cc1` the inhibition was 78.9% (active). For `Cc1ccc(Nc2nc3ccccc3s2)cc1`, the inhibition was -5.9% (inactive). For `CC(C)Cc1nnc(NC(=O)CS(=O)(=O)Cc2ccccc2)s1`, the inhibition was -0.2% (inactive). With `COC(=O)c1c(-c2ccc(C)cc2)csc1NC(=O)C1CC=CCC1C(=O)O` (stereo not given) the inhibition was 7.7% (inactive). For `COc1cc(C(c2sc3nc(C)nn3c2O)N2CCc3ccccc3C2)cc(OC)c1OC` (stereo not given), the inhibition was 11.5% (inactive). `O=C(N/N=C/c1ccc(N2CCOCC2)o1)c1cccc([N+](=O)[O-])c1` was tested, and the inhibition was 79% (active). For `Oc1ccc(Br)cc1/C=N/N1CCN(Cc2ccccc2)CC1`, the inhibition was 6.6% (inactive). For `O=C(CC(SCCO)c1ccc(F)cc1)c1ccco1` (stereo not given), the inhibition was 4.8% (inactive). In the case of `Cc1cc(C(=O)Nc2cccc3ccccc23)n(-c2ccccc2)n1`, the inhibition was -11.6% (inactive). For `O=C(c1cnn(-c2ccccc2)c1)c1ccccc1O`, the inhibition was 19.7% (inactive). `O=[N+]([O-])c1ccc(N/N=C/c2ccc(O)c(O)c2O)c(S(=O)(=O)N2CCOCC2)c1` was tested, and the inhibition was 82.3% (active). In the case of `C(=N/n1c2ccccc2c2ccccc21)/c1ccco1`, the inhibition was 18.5% (inactive). In the case of `Cc1ccc(-n2c(N)c(C(=O)N3CCOCC3)sc2=S)cc1`, the inhibition was 36.2% (inactive). `O=C(CCNC(=O)c1ccco1)Nc1ccc(Cl)cc1` was tested, and the inhibition was 4.4% (inactive). In the case of `COc1cccc(S(=O)(=O)N2CCOCC2)c1`, the inhibition was 1.2% (inactive). In the case of `CS(=O)(=O)N1CCN=C1SCc1ccc([N+](=O)[O-])cc1`, the inhibition was -2.2% (inactive). For `CCOC(=O)c1c(NC(=O)CSc2nnc(Cc3ccccc3)o2)sc(C(C)=O)c1C`, the inhibition was 9.9% (inactive). `Cc1ccc(C(C)(C)C)cc1S(=O)(=O)NC(=O)c1ccccc1` was tested, and the inhibition was -10.8% (inactive). For `CC(=O)Nc1ccc(S(=O)(=O)N2CCN(C(=O)c3cccnc3)CC2)cc1`, the inhibition was 17.8% (inactive). In the case of `COc1ccc(NC(=O)CSc2nc3c(c(-c4cccs4)c2C#N)CN(C)CC3)cc1OC`, the inhibition was 59.8% (active). For `O=C(Nc1ccc(F)cc1)Nc1ccc(N2CCOCC2)c2nonc12`, the inhibition was 15.4% (inactive). In the case of `Cc1ccccc1NS(=O)(=O)c1ccc(C(=O)OCC(=O)NCC(C)C)cc1`, the inhibition was -11.1% (inactive). In the case of `COc1ccc(-n2c(N)c(C(=O)NCC3CCCO3)sc2=S)cc1` (stereo not given), the inhibition was 6% (inactive). In the case of `CCOC(=O)c1c(C)oc2c1c(C(c1ccncc1)N1CCOCC1)c(O)c1ccccc12` (stereo not given), the inhibition was 21% (inactive). In the case of `O=C(N/N=C/c1coc2ccccc2c1=O)c1ccccc1Br`, the inhibition was -7.2% (inactive). `CC1=C/C(=N\OC(=O)/C=C/c2ccccc2)C(C)=CC1=O` was tested, and the inhibition was 3.5% (inactive). In the case of `COc1ccccc1-n1cnnc1SCC(=O)Nc1cccc(S(=O)(=O)N2CCCCC2)c1`, the inhibition was 7.9% (inactive). In the case of `O=C(CCNc1ccc(Cc2ccncc2)cc1)c1cccc([N+](=O)[O-])c1`, the inhibition was 43.5% (inactive). For `CCN(CC)CCNC(=O)Cn1c(C)cc2ccccc2c1=O`, the inhibition was -2.3% (inactive). For `Nc1nc2c(s1)CCc1c-2cnn1-c1ccccc1`, the inhibition was 86.9% (active). In the case of `COc1c(Cl)cc(Cl)cc1C(=O)Nc1ccc(NC(C)=O)cc1`, the inhibition was 7.9% (inactive). For `CCOC(=O)C1(C)C=C(Nc2ccc(OCC)cc2)C(=O)N1c1ccccc1` (stereo not given), the inhibition was 11.1% (inactive). With `COCc1ccc(O)c2ncccc12` the inhibition was 23.7% (inactive). For `CN(c1ccccc1)S(=O)(=O)c1cccc(C(=O)NCCc2ccc(O)c(O)c2)c1`, the inhibition was 54.9% (active). In the case of `Cc1cc(SCC(=O)N/N=C/c2ccc(O)c(O)c2O)c(C)cc1Br`, the inhibition was 79.9% (active). For `O=[N+]([O-])c1cc2c(c(CSc3nnnn3-c3ccc(O)cc3)c1)OCOC2`, the inhibition was 26.2% (inactive). `CCC(C(=O)NC1CCCCC1)N(Cc1cccs1)C(=O)c1snc(C(N)=O)c1N` (stereo not given) was tested, and the inhibition was 3.9% (inactive). For `COc1ccc(C2=CC(c3ccc(OC)c(OC)c3)NC(=S)N2)cc1` (stereo not given), the inhibition was 3.4% (inactive). `Cc1nc([N+](=O)[O-])nn1C12CC3CC(CC(Br)(C3)C1)C2` was tested, and the inhibition was 75% (active). `CC(=O)Oc1ccc2c(=O)c(N3C(=O)c4ccccc4C3=O)c(C)oc2c1C` was tested, and the inhibition was 14.5% (inactive). `CCN1C(=O)C(CC(=O)Nc2ccc(OC)cc2)N(CCc2ccc(OC)cc2)C1=S` (stereo not given) was tested, and the inhibition was -4.1% (inactive). For `Nc1ccc(N2CCCCCC2)cc1`, the inhibition was -3.3% (inactive). For `CC(=O)Nc1c(O)nc(SCC(=O)Nc2sc3c(c2C#N)CCCCCC3)[nH]c1=O`, the inhibition was 1.2% (inactive). In the case of `Cc1c(Br)c(=O)oc2c(Br)c(O)ccc12`, the inhibition was -26.1% (inactive). With `O=C(Nc1ccc(F)cc1)c1ccc(Cn2cnnn2)cc1` the inhibition was -9.3% (inactive). With `Cc1nn(-c2ccccn2)c2c1-c1nc(N)ncc1CC2` the inhibition was 4.1% (inactive). In the case of `CC1=CC(=O)C(C(C)C)=CC1=NC(=O)c1ccc(C)cc1`, the inhibition was 46.6% (inactive). With `S=C(c1ccc(-c2ccc(Cl)cc2)o1)N1CCCCC1` the inhibition was 9.1% (inactive). With `Cc1cc(C)cc(N(C(=O)CNS(=O)(=O)c2ccccc2)C(C(=O)NCc2ccccc2)c2ccc(C)o2)c1` (stereo not given) the inhibition was 18.8% (inactive). With `CCOC(=O)c1sc(=S)n(-c2cccc(OC)c2)c1N` the inhibition was 63.2% (active). In the case of `Cc1nn(C)c(C)c1C1C(C#N)=C(N)OC2=C1C(=O)CC(C)(C)C2` (stereo not given), the inhibition was -1.4% (inactive). `Cc1nc2ccccc2n1CC(=O)OCC(=O)NCc1ccccc1` was tested, and the inhibition was -3% (inactive). With `O=C1c2ccccc2C(=O)N1CN(C(=O)c1ccccc1[N+](=O)[O-])c1ccc(F)cc1` the inhibition was 13.9% (inactive). With `COc1cc(CNn2c(C)n[nH]c2=S)cc(Cl)c1OCc1ccccc1` the inhibition was 16.3% (inactive). With `CCOC(=O)C1=C(C)NC(=O)NC1c1c(C)nn(-c2ccccc2)c1Cl` (stereo not given) the inhibition was 53.9% (active). In the case of `Cc1ccc(N=Cc2ccc(O)cc2O)cc1F`, the inhibition was 9.4% (inactive). `CN1C=C/C(=C\c2cc[n+](C)c3ccccc23)c2ccccc21` was tested, and the inhibition was 59.2% (active). With `Cc1ccc2sc(C)[n+](CCO)c2c1` the inhibition was -7.8% (inactive). In the case of `CCOc1ccccc1C1CC(=O)NC(SCC(=O)Nc2nccs2)=C1C#N` (stereo not given), the inhibition was -8.2% (inactive). `CC(NC(=O)NC12CC3CC(CC(C3)C1)C2)c1ccc2c(c1)OCO2` (stereo not given) was tested, and the inhibition was -7.3% (inactive).

— PubChem BioAssay AID1209 (Sanford-Burnham Center for Chemical Genomics, 2008)
